This is part of a sample that, as a whole, favours compounds with a hit. Of some 83,000 tested, about 20% had one in any assay.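 Interpretation: 100, growth as untreated; towards 0, rising growth inhibition; 0, no net growth; 0 to -100, cell death. Compounds scoring below 10 were considered active.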 The source made the active and inactive calls.
These molecules were tested on U251 CNS (assay: NCI-60 one-dose screen, 48 h (100 = growth as untreated, 0 = no growth, -100 = all killed)). Conditions: 10 µM unless noted.

Row | SMILES | growth
1 | CCCCN1C=CCN(CCCC)C1 | 22.4% (inactive)
2 | Cc1nn(-c2ccccc2)c(Cl)c1/C=N\N=c1/sc2ccccc2n1C | 103% (inactive)
3 | COc1cc(CC(=O)n2ncc3ccc(N)cc32)cc(OC)c1OC | 98.4% (inactive)
4 | Cn1cc(-c2nc(-c3c[nH]c4c(Cl)nccc34)cs2)c2cc(Br)ccc21 | 77.9% (inactive)
5 | CCNc1nc2ccc(Nc3ccnc4cc(Cl)ccc34)cc2[nH]1 | 75.2% (inactive)
6 | Cc1ncc(C(=O)Nc2ccc(CN3CCN(C)CC3)c(C(F)(F)F)c2)cc1C#Cc1cnc(N)cc1C#N | -98.6% (active)
7 | COc1cc(/C=C\c2cc(/C=C\c3ccc(O)c(OC)c3)n(C(=O)COc3ccccc3)n2)ccc1O | 8.81% (active)
8 | C[C@H](c1nc2ccc(N)cc2[nH]1)[C@H]1CC[C@H]2[C@@H]3CCC4=CC(=O)CC[C@]4(C)[C@H]3CC[C@]12C | 70.7% (inactive)
9 | CC(c1ccccc1)C(C(=O)c1ccccc1)c1ccccc1 (centres undefined) | 96.3% (inactive)
10 | N#CC1=C(N)Oc2c(ccc3ccccc23)C1c1ccccc1Cl (centres undefined) | 12.4% (inactive)
11 | N#CC(C(=O)/C(=N/NC(=O)c1ccccc1O)C(C#N)c1ccccc1)c1ccccc1 (centres undefined) | 6.45% (active)
12 | C[C@@H](Nc1ncnc2ccc(-c3cnc(N)nc3)cc12)c1ccc(F)cc1 | 80.9% (inactive)
13 | Cc1cccc(C)c1N=c1oc2ccc(Cl)cc2nc1-c1ccccc1O | 94.4% (inactive)
14 | COc1cc(C2C3=C(COC3=O)N(CCO)c3cc4c(cc32)CCC4)cc(OC)c1OC (centres undefined) | 7.16% (active)
15 | COc1cc2cc(Oc3cccc(NC(=O)Nc4cc(C(F)(F)F)cc(C(F)(F)F)c4)c3)c(C)nc2cc1OC | -26.5% (active)
16 | Cc1cc(Cl)nc(N(CCNc2ccnc3cc(Cl)ccc23)Cc2ccccn2)n1 | 26.8% (inactive)
17 | COc1ccc(C(=O)c2cc(OC)c(OC)c(OC)c2)cc1O | 20.5% (inactive)
18 | N#C/C(=C\c1ccc([N+](=O)[O-])s1)c1nc2cc(Br)ccc2s1 | -20.5% (active)
19 | Brc1ccc2[nH]cc(-c3cncn3CCc3ccccc3)c2c1 | 55.7% (inactive)

Row | SMILES | growth
20 | Cc1c(C)c([N+](=O)[O-])c(C)c([N+](=O)[O-])c1C | 100% (inactive)
21 | COc1ccc(C(=O)CC#N)cc1 | 100% (inactive)
22 | O=C(/C=C/c1c(-c2ccc(Cl)cc2)nn(-c2ccccc2)c1C(F)(F)F)c1ccc(Cl)cc1 | 86.3% (inactive)
23 | Cc1ccc(NS(=O)(=O)c2ccc(-c3cnc(C4CC4)o3)cc2)cc1C(F)(F)F | 68.5% (inactive)
24 | CC(C)c1ccc(Nc2ccc3c(OCCCN4CCN(C)CC4)cccc3n2)cc1 | 23.9% (inactive)
25 | CCN(c1ccccc1)S(=O)(=O)c1cc([N+](=O)[O-])ccc1Cl | 59.2% (inactive)
26 | C=C1C(=O)O[C@H]2[C@H]1CC/C(CNS(=O)(=O)c1cccc3ccccc13)=C\CC[C@@]1(C)O[C@@H]21 | 53.1% (inactive)
27 | COc1cc(C(=O)Nc2cc3c(cc2Oc2cc(C)cc(C)c2)C(=O)N(C)[C@@H](CC(=O)N(C)O)C(=O)N3)c(Br)c(OC)c1OC | -0.595% (active)
28 | Cc1c2cc[nH]c(=O)c2c(C)c2c1[nH]c1cc(OCCN3CCN(C)CC3)ccc12 | 17% (inactive)
29 | Cn1cc(-c2csc(-c3c[nH]c4ccccc34)n2)c2ccnc(Cl)c21 | 48.6% (inactive)
30 | COc1ccc2nc(-c3ccc(-c4noc(-c5cc(OC)c(OC)c(OC)c5)n4)cc3)[nH]c2c1 | 25.1% (inactive)
31 | Cn1cc(-c2nc(-c3c[nH]c4c(Cl)nccc34)cs2)c2cc(F)ccc21 | 85.8% (inactive)
32 | O=C1NN(C(=O)c2ccccc2)C(c2ccc(Cl)c(Cl)c2)=C/C1=C\c1ccc([N+](=O)[O-])cc1 | 69.7% (inactive)
33 | COc1ccc(OC)c(CCn2cncc2-c2c[nH]c3ccccc23)c1 | 87.8% (inactive)
34 | N#Cc1c(-c2cccc([N+](=O)[O-])c2)nc(SCC(=O)c2ccc(Cl)cc2)[nH]c1=O | 97.3% (inactive)
35 | COC(=O)c1ccc2c(c1)[n+](=O)c(C(C)=O)c(C(F)(F)F)n2[O-] | -72.2% (active)
36 | C#Cc1cccc(NC(=O)Nc2cccc(NC(=O)CCl)c2)c1 | -88% [8.25 µM] (active)
37 | Cc1nc2sccn2c1-c1cn2ccsc2n1 | 90.8% (inactive)

Each molecule was assayed on PC-3 prostate in the same assay as above. Conditions: 10 µM unless noted.

Row | SMILES | growth
38 | CCCCN1C=CCN(CCCC)C1 | 32.4% (inactive)
39 | Cc1nn(-c2ccccc2)c(Cl)c1/C=N\N=c1/sc2ccccc2n1C | 89.5% (inactive)
40 | COc1cc(CC(=O)n2ncc3ccc(N)cc32)cc(OC)c1OC | 88.2% (inactive)
41 | Cn1cc(-c2nc(-c3c[nH]c4c(Cl)nccc34)cs2)c2cc(Br)ccc21 | 81.2% (inactive)
42 | CCNc1nc2ccc(Nc3ccnc4cc(Cl)ccc34)cc2[nH]1 | 63.9% (inactive)
43 | Cc1ncc(C(=O)Nc2ccc(CN3CCN(C)CC3)c(C(F)(F)F)c2)cc1C#Cc1cnc(N)cc1C#N | -55.6% (active)
44 | COc1cc(/C=C\c2cc(/C=C\c3ccc(O)c(OC)c3)n(C(=O)COc3ccccc3)n2)ccc1O | 8.49% (active)
45 | C[C@H](c1nc2ccc(N)cc2[nH]1)[C@H]1CC[C@H]2[C@@H]3CCC4=CC(=O)CC[C@]4(C)[C@H]3CC[C@]12C | 82.9% (inactive)
46 | CC(c1ccccc1)C(C(=O)c1ccccc1)c1ccccc1 (centres undefined) | 94.8% (inactive)
47 | N#CC1=C(N)Oc2c(ccc3ccccc23)C1c1ccccc1Cl (centres undefined) | 20% (inactive)
48 | N#CC(C(=O)/C(=N/NC(=O)c1ccccc1O)C(C#N)c1ccccc1)c1ccccc1 (centres undefined) | 55.2% (inactive)
49 | C[C@@H](Nc1ncnc2ccc(-c3cnc(N)nc3)cc12)c1ccc(F)cc1 | 69.1% (inactive)
50 | Cc1cccc(C)c1N=c1oc2ccc(Cl)cc2nc1-c1ccccc1O | 88.6% (inactive)
51 | COc1cc(C2C3=C(COC3=O)N(CCO)c3cc4c(cc32)CCC4)cc(OC)c1OC (centres undefined) | 21.3% (inactive)
52 | COc1cc2cc(Oc3cccc(NC(=O)Nc4cc(C(F)(F)F)cc(C(F)(F)F)c4)c3)c(C)nc2cc1OC | 6.82% (active)
53 | Cc1cc(Cl)nc(N(CCNc2ccnc3cc(Cl)ccc23)Cc2ccccn2)n1 | 56.9% (inactive)
54 | COc1ccc(C(=O)c2cc(OC)c(OC)c(OC)c2)cc1O | 20.4% (inactive)
55 | N#C/C(=C\c1ccc([N+](=O)[O-])s1)c1nc2cc(Br)ccc2s1 | -49% (active)
56 | Brc1ccc2[nH]cc(-c3cncn3CCc3ccccc3)c2c1 | 53.9% (inactive)

Row | SMILES | growth
57 | Cc1c(C)c([N+](=O)[O-])c(C)c([N+](=O)[O-])c1C | 98.7% (inactive)
58 | COc1ccc(C(=O)CC#N)cc1 | 105% (inactive)
59 | O=C(/C=C/c1c(-c2ccc(Cl)cc2)nn(-c2ccccc2)c1C(F)(F)F)c1ccc(Cl)cc1 | 92.2% (inactive)
60 | Cc1ccc(NS(=O)(=O)c2ccc(-c3cnc(C4CC4)o3)cc2)cc1C(F)(F)F | 68.1% (inactive)
61 | CC(C)c1ccc(Nc2ccc3c(OCCCN4CCN(C)CC4)cccc3n2)cc1 | 62.9% (inactive)
62 | CCN(c1ccccc1)S(=O)(=O)c1cc([N+](=O)[O-])ccc1Cl | 76.8% (inactive)
63 | C=C1C(=O)O[C@H]2[C@H]1CC/C(CNS(=O)(=O)c1cccc3ccccc13)=C\CC[C@@]1(C)O[C@@H]21 | 45.7% (inactive)
64 | COc1cc(C(=O)Nc2cc3c(cc2Oc2cc(C)cc(C)c2)C(=O)N(C)[C@@H](CC(=O)N(C)O)C(=O)N3)c(Br)c(OC)c1OC | -14.5% (active)
65 | Cc1c2cc[nH]c(=O)c2c(C)c2c1[nH]c1cc(OCCN3CCN(C)CC3)ccc12 | 7.38% (active)
66 | Cn1cc(-c2csc(-c3c[nH]c4ccccc34)n2)c2ccnc(Cl)c21 | 56% (inactive)
67 | COc1ccc2nc(-c3ccc(-c4noc(-c5cc(OC)c(OC)c(OC)c5)n4)cc3)[nH]c2c1 | 95.2% (inactive)
68 | Cn1cc(-c2nc(-c3c[nH]c4c(Cl)nccc34)cs2)c2cc(F)ccc21 | 92.9% (inactive)
69 | O=C1NN(C(=O)c2ccccc2)C(c2ccc(Cl)c(Cl)c2)=C/C1=C\c1ccc([N+](=O)[O-])cc1 | 46.7% (inactive)
70 | COc1ccc(OC)c(CCn2cncc2-c2c[nH]c3ccccc23)c1 | 71.4% (inactive)
71 | N#Cc1c(-c2cccc([N+](=O)[O-])c2)nc(SCC(=O)c2ccc(Cl)cc2)[nH]c1=O | 100% (inactive)
72 | COC(=O)c1ccc2c(c1)[n+](=O)c(C(C)=O)c(C(F)(F)F)n2[O-] | -58.1% (active)
73 | C#Cc1cccc(NC(=O)Nc2cccc(NC(=O)CCl)c2)c1 | -26.3% [8.25 µM] (active)
74 | Cc1nc2sccn2c1-c1cn2ccsc2n1 | 94.6% (inactive)

Reference: PubChem BioAssay (NCI)
